Experimental data reported in PubChem BioAssay (NCI).
Compounds without any hit were thinned out: in the full panel of roughly 83,000, 20% have a hit.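 Results are percent growth after 48 hours of single-concentration exposure. 100 means growth as in untreated cells, lower positive values show inhibition; negative values down to -100 show cell death.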 Unmarked numbers belong to inactive results. The source made the active and inactive calls. The calls were made as follows: active = growth percent below 10; inactive = the rest.

Test system: MDA-MB-468 breast
Experiment: NCI-60 one-dose screen, 48 h (100 = growth as untreated, 0 = no growth, -100 = all killed)
Settings: 10 µM unless noted

| Structure (SMILES) | growth |
| --- | --- |
| O=c1cc(-c2ccccc2)[nH]c(=S)[nH]1 | 115% |
| CCOC(=O)c1ccc2c(c1)c1c(C)c3cnccc3c(C)c1n2C | -81.8% (active) |
| COc1cccc(/C=C2\SC(N3CCN(c4ccccn4)CC3)=NC2=O)c1 | 101% |
| Cc1nc2ncnc(Cl)c2[nH]1 | 105% |
| NC(=O)c1ccc2nc3c(n2c1)C(=O)C(=O)c1ccccc1-3 | -57.7% (active) |
| COc1ccc(C2Nc3nc(OC)n(C)c(=O)c3N=C3c4ccccc4C(=O)C32)cc1 (configuration not stated) | 104% |
| CNc1nc2c(s1)C(c1cc(F)ccc1F)CC(=O)N2 (configuration not stated) | -2.32% (active) |
| COC(=O)/C(=C\c1c(-c2ccccc2)[nH]c2ccccc12)S(C)(=O)=O | 36.3% |
| COc1cc2c(c(OC)c1OC)CCC(c1cccc(NC(=O)c3ccc(Br)cc3)c1)O2 (configuration not stated) | 35.8% |
| CC(C)=CCC[C@](C)(O)[C@H]1CC[C@]2(C)[C@@H]1CC[C@@H]1[C@@]3(C)C/C(=C/c4ccco4)C(=O)C(C)(C)[C@@H]3CC[C@]12C | 111% |
| O=c1n(Cc2ccc3ccccc3c2)ccn1Cc1ccc2ccccc2c1 | 94.3% |
| NCCCNc1nc2ccccc2c2c(=O)c3cc(F)cc(Cl)c3sc12 | 73.4% |
| O=C1O[C@H]([C@H](O)CO)C(O)=C1O | 90% |
| Cn1cc(-c2nnc(-c3ccccc3)s2)c2cc(Br)cnc21 | 59.4% |
| CC(C)(C)OC(=O)N1CCN(S(=O)(=O)/N=C2\NC(=O)NC2=C(Cl)Cl)CC1 | 63.7% |
| O=C1CC(c2ccccc2)Cc2nc3ccc(Cl)cc3cc21 (configuration not stated) | 10.2% |
| COc1ccc(/C(C#N)=C/c2nc3c(N4CCOCC4)nc(Cl)nc3n2C)cc1OC | -20.9% (active) |
| NC(=O)[C@@H]1Cc2ccccc2CN1C(=O)c1ccc2c(c1)Cc1ccccc1-2 | 71.4% |
| CN1C(C(=O)Nc2ccccn2)=C(O)c2sc(Cl)cc2S1(=O)=O | 98.7% |
| Cc1c([N+](=O)[O-])cc(C(C)(C)C)cc1[N+](=O)[O-] | 90.6% |
| CCOC(=O)c1[nH]c(C)c(C(C)=O)c1C | 87.2% |
| CCCCCCOc1ccc(C(=N)N(CCCC)CCCC)c2ccccc12 | -82.3% (active) |
| CC(C)C1CCC(C)C(O)C1 (configuration not stated) | 98.5% |
| CC/C(Cc1ccccc1)=C(/c1ccc(O)cc1)c1ccc(OCCN2CCCC2)cc1 | -82.1% (active) |
| C=C1C(=O)O[C@H]2[C@H]1CC/C(COC(=O)NCc1cccc(OC)c1)=C\CC[C@@]1(C)O[C@@H]21 | -13.2% (active) |
| N=C(N)c1ccc(-c2ccc(-c3ccc(Cl)cc3)s2)nc1 | -56.4% (active) |

| Structure (SMILES) | growth |
| --- | --- |
| O=C(NNc1nc2cc(F)ccc2n2c(CN3CCC(O)C3)ccc12)c1cnccn1 (configuration not stated) | -17.3% (active) |
| CC(C)C/C=C/C=C/C(=O)N[C@@H](CC(N)=O)C(=O)N[C@@H]1C(=O)N[C@H](c2ccc(O)cc2)C(=O)N[C@H](CCCN)C(=O)N[C@H]([C@@H](C)O)C(=O)N[C@H](c2ccc(O)cc2)C(=O)N[C@H](c2ccc(O)cc2)C(=O)N[C@H]([C@H](C)O)C(=O)N[C@H](Cc2ccccc2)C(=O)N[C@H](CCCN)C(=O)N[C@H](c2ccc(O[C@H]3O[C@@H](CO)[C@@H](O)[C@@H](O)[C@H]3O[C@@H]3O[C@H](CO)[C@H](O)[C@H](O)[C@@H]3O)cc2)C(=O)N[C@H]([C@H](C)O)C(=O)N[C@H](c2ccc(O)cc2)C(=O)NCC(=O)N[C@H](CC(C)C)C(=O)N[C@H](C)C(=O)N[C@H](c2ccc(O)c(Cl)c2)C(=O)O[C@@H]1C(N)=O | 66.7% |
| COc1cc(-c2nn(-c3ccc(NC(=O)NCCCNC(=O)c4ccccc4)cc3)cc2-c2ccncc2)ccc1Cl | 9.32% (active) |
| O=C(N/N=C/c1ccc([N+](=O)[O-])s1)c1[nH]c2ccc(Br)cc2c1-c1ccccc1 | 24.8% |
| CCCCS(=O)(=O)c1cc(Nc2ccc(O)c3c2C(=O)c2ccccc2C3=O)ccc1C | 76.4% |
| COc1cc2oc(-c3cccc(NC(=O)c4ccccc4)c3)cc(=O)c2c(OC)c1OC | 84.2% |
| N#C/C(=C\c1ccc2ccccc2c1)C(=O)Nc1sc2c(c1C#N)CCC2 | 96.8% |
| CCCc1n(Cc2ccc3ccccc3n2)cc[n+]1Cc1ccc2ccccc2n1 | -39.9% (active) |
| CC[C@]1(O)C[C@@H]2CN(CCc3c([nH]c4ccccc34)[C@@](C(=O)OC)(c3cc4c(cc3OC)N(C)[C@H]3[C@@](O)(C(=O)OC)[C@H](OC(C)=O)[C@]5(CC)C=CCN6CC[C@]43[C@@H]65)C2)C1 | 19.8% |
| O=c1n(CC2CO2)c(=O)n(CC2CO2)n1CC1CO1 (configuration not stated) | 25.6% |
| COc1ccc(C(=O)CSc2nc(-c3cc(OC)ccc3OC)cc(-c3ccc(OC)cc3)c2C#N)cc1 | 105% |
| COc1ccc(/C=C2\Cc3c(Br)cccc3C2=O)c(OC)c1 | 49.6% |
| CCCCCO/N=C\c1c2c(O)c3c(O)c(C)c4c(c3c1O)C(=O)C(C)(O/C=C\C(OC)C(C)C(OC(C)=O)C(C)C(O)C(C)C(O)C(C)/C=C\C=C(\C)C(=O)N2)O4 (configuration not stated) | 0.538% (active) |
| CC(=O)C1CCC2C3CC(F)C4=CC(=O)CCC4(C)C3C(O)CC12C (configuration not stated) | 104% |
| CCCC(=O)Oc1ccc(/C(=C(\C)c2ccc(OC)cc2)c2ccc(OCCN3CCCCC3)cc2)cc1 | 68.6% |
| C1CNC(C2=NCCN2)=N1 | -26.9% (active) |
| C=C(C)COc1ccc(C(C)(C)C)cc1 | 91.2% |
| Cc1ccc(C(=O)NN2C(=O)CSC2c2cccc([N+](=O)[O-])c2)cn1 (configuration not stated) | 105% |
| Brc1cccc(-c2nc(-c3ccc4c(c3)OCCO4)co2)c1 | 34.9% [25 µM] |
| [2H]C1([2H])CCN(C(=O)C2CC2)c2cc(NS(=O)(=O)c3ccc(-c4cccc(C(N)=O)c4)cc3)ccc21 | -5.25% (active) |
| COc1cc(-c2nn(-c3ccc(NC(=O)NCCNS(=O)(=O)c4ccc(F)cc4)cc3)cc2-c2ccncc2)ccc1Cl | -27% (active) |
| C[C@H]1C(=O)C23CCC1C[C@@]21O[C@@H]2C(C)(C)C=CC(=O)C23COC1=O | 102% |
| C/C(=C(/c1ccc(O)cc1)c1ccc(OCCN(C)C)cc1)c1ccccc1 | 58.4% |
| NC(=O)N1CCOCC1 | 111% |
| Clc1ccc([I+]c2ccc(Cl)cc2Cl)c(Cl)c1 | -37.9% (active) |
| COc1ccc(-c2cc(C(=O)N3N=C(c4ccc(N)cc4)CC3c3ccccc3)c3ccccc3n2)cc1 (configuration not stated) | 29.3% |

| Structure (SMILES) | growth |
| --- | --- |
| C=CCn1c(SCC(=O)Nc2cccc(C(=O)/C=C/c3ccccc3Cl)c2)nc2ccccc2c1=O | 98.1% |
| Cc1cc2nc3c(=O)[nH]c(=O)nc-3n(CC=O)c2cc1C | 95.8% |
| O=C1Nc2ccccc2/C1=N/N=C/c1ccc(OC2OC(CO)C(O)C(O)C2O)cc1 (configuration not stated) | 112% |
| O=C(O)c1ccc(NC(=O)c2ccc(Nc3ccnc(C(F)(F)F)c3)cc2)cc1 | 99.8% |
| COc1cc(OC)cc(C2=C3CC[C@@H]4[C@H](CC[C@]5(C)C(=O)CC[C@@H]45)C3=CC3C(O)c4cccnc4N4C(=O)COC234)c1 (some centres not stated) | 105% |
| O=C1/C(=C/c2ccc(Cl)cc2)CN(C(=O)C(Cl)Cl)C/C1=C\c1ccc(Cl)cc1 | -59.7% (active) |
| Nc1c(C(=O)Nc2cccc3ccccc23)sc2nc3c(cc12)CCCCCC3 | 30.7% |
| C[C@@H]1C[C@H](N)C[C@H](c2ccncc2NC(=O)c2ccc(F)c(-c3c(F)cccc3F)n2)C1 | 22.3% |
| COc1cc2c(cc1-c1c(C)noc1C)ncc1nc(-c3ccccn3)n([C@H](C)COC(F)F)c12 | 46.5% |
| CCc1ccc2nc(NC(=O)Cc3csc(NC(=O)c4ccco4)n3)sc2c1 | -54.2% (active) |
| Cc1cnc(C(=O)NNc2nc3sc4c(c3c(=O)n2C)C(C)CCC4)cn1 (configuration not stated) | -28% (active) |
| CSc1nc(NCc2ccccc2)c(C#N)c(-c2cccc([N+](=O)[O-])c2)n1 | 110% |
| C=C1C(=O)O[C@H]2[C@H]1CC/C(COC(=O)c1cc3ccccc3o1)=C\CC[C@@]1(C)O[C@@H]21 | -71.2% (active) |
| CN(C)CCCOc1c2ccccc2nc2c1oc1ccc(Cl)cc12 | -3.66% (active) |
| CCC(NC(c1cc2cccc3ccc4cccc1c4c32)c1nnnn1C(C)(C)C)C1CCCCC1 (configuration not stated) | 7.35% (active) |
| Cc1c(N2CCCCC2)[nH]c2ccccc12 | 121% |
| CCNc1nc(-c2ccc(F)cc2)c(C#N)c(=O)n1C | 45% |
| CN1CCN(Cc2ccc(NC(=O)c3cncc(C#Cc4c(N)ncc5ccc(C#N)cc45)c3)cc2C(F)(F)F)CC1 | 96.1% |
| N#CC1(C#N)C2=C(CCCC2)NC(c2c(F)cccc2Cl)C1(C#N)C#N (configuration not stated) | 53% |
| OCCCCc1nccc2c1[nH]c1ccccc12 | 92.9% |
| CCCCC(=O)N/N=C/c1cc(I)cc(I)c1O | 69% |
| C=CCn1c(SCC(=O)Nc2ccc(C(=O)/C=C/c3ccc(Cl)cc3)cc2)nnc1-c1ccccc1 | 101% |
| Cc1c(NC(=O)OC[C@@H]2COCCN2)cn2ncnc(Nc3ccc4c(cnn4Cc4cccc(F)c4)c3)c12 | -53.7% (active) |
| COc1cc(OC)cc(-c2cncn2-c2ccc(-c3nc4cc(OC)cc(OC)c4s3)cc2)c1 | 4% (active) |
| Cc1ccc(S(=O)(=O)/C(=C\c2ccc(Cl)cc2)C(=O)c2ccccc2)cc1 | 105% |
